Laboratory results as given in PubChem BioAssay (NCI).
About 83,000 compounds went through this panel and 20% of them were active in at least one assay; those are over-represented in the sample as a whole.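 Cells were grown in 96-well plates and exposed to the test compound at a single concentration for 48 hours; results are reported as percent growth, with values below 10 considered active.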 The source made the active and inactive calls.

How the values were obtained:
Test in all cases: NCI-60 one-dose screen, 48 h (100 = growth as untreated, 0 = no growth, -100 = all killed)
Settings in all cases: 10 µM unless noted
HCT-15 colon = system: HCT-15 colon
HT29 colon = system: HT29 colon
SNB-75 CNS = system: SNB-75 CNS
SNB-19 CNS = system: SNB-19 CNS
U251 CNS = system: U251 CNS
SK-MEL-5 melanoma = system: SK-MEL-5 melanoma
UACC-62 melanoma = system: UACC-62 melanoma
LOX IMVI melanoma = system: LOX IMVI melanoma
SK-MEL-28 melanoma = system: SK-MEL-28 melanoma
PC-3 prostate = system: PC-3 prostate

Measured: growth

O=C(Nc1ccc2c(c1)C(=O)c1ccccc1-2)c1ccccc1
active: U251 CNS -13.9%
inactive: HCT-15 colon 67.2% | HT29 colon 35.8% | SNB-75 CNS 86.6% | SNB-19 CNS 73% | SK-MEL-5 melanoma 97.9% | UACC-62 melanoma 90.2% | LOX IMVI melanoma 73.2% | SK-MEL-28 melanoma 105%

CCOC(=O)C1C(=O)NC(C(=O)OCC)(C(=O)OCC)C1CC (stereo not given)
inactive: HCT-15 colon 92.8% | HT29 colon 111% | SNB-75 CNS 107% | SNB-19 CNS 105% | U251 CNS 105% | PC-3 prostate 92.9% | UACC-62 melanoma 98.1% | LOX IMVI melanoma 95.6% | SK-MEL-28 melanoma 123%

O=Nc1c2cccnc2n2nnc3ccc(Cl)cc3c12
active: HT29 colon 8.1%
inactive: HCT-15 colon 24.5% | SNB-75 CNS 63.4% | SNB-19 CNS 89.8% | U251 CNS 50.6% | SK-MEL-5 melanoma 96.2% | UACC-62 melanoma 73.5% | LOX IMVI melanoma 26.6% | SK-MEL-28 melanoma 28.3%

CC1CN(/N=C/c2ccc([N+](=O)[O-])o2)C(=N)O1 (stereo not given)
inactive: HCT-15 colon 97.8% | HT29 colon 108% | SNB-75 CNS 105% | SNB-19 CNS 99.7% | U251 CNS 101% | PC-3 prostate 89.5% | UACC-62 melanoma 92.7% | LOX IMVI melanoma 95.4% | SK-MEL-28 melanoma 115%

CCOC(=O)c1sc(NC(=O)COc2ccc(/C=C3\CCc4cc(OC)ccc4C3=O)cc2)nc1C
active: LOX IMVI melanoma -88.1%
inactive: HCT-15 colon 102% | HT29 colon 85.8% | SNB-75 CNS 105% | SNB-19 CNS 96.1% | U251 CNS 91.2% | PC-3 prostate 79.5% | UACC-62 melanoma 95.2% | SK-MEL-28 melanoma 118%

CCC(C)C1NC(=O)C(CCNCS(=O)(=O)O)NC(=O)C(NC(=O)C(CCNCS(=O)(=O)O)NC(=O)C(NC(=O)C(CCNCS(=O)(=O)O)NC(=O)CCCCC(C)C)C(C)O)CCNC(=O)C(C(C)O)NC(=O)C(CCNCS(=O)(=O)O)NC(=O)C(CCNCS(=O)(=O)O)NC(=O)C(C(C)CC)NC1=O (stereo not given)
inactive: HCT-15 colon 99.6% | HT29 colon 17.3% | SNB-75 CNS 48.5% | SNB-19 CNS 54.9% | U251 CNS 33.3% | PC-3 prostate 61.6% | UACC-62 melanoma 47.5% | LOX IMVI melanoma 48.8% | SK-MEL-28 melanoma 49.8%

C[C@H]1O[C@@H](O[C@H]2[C@@H](O)C[C@H](O[C@H]3[C@@H](O)C[C@H](O[C@H]4CC[C@]5(C)C6C[C@@H](O)[C@]7(C)[C@@H](C8=CC(=O)OC8)CC[C@]7(O)C6CC[C@@H]5C4)O[C@@H]3C)O[C@@H]2C)C[C@H](O)[C@@H]1O (stereo not given in full)
active: HCT-15 colon -94.9% | HT29 colon -84.5% | SNB-75 CNS -75.6% | SNB-19 CNS -100% | U251 CNS -100% | SK-MEL-5 melanoma -100% | UACC-62 melanoma -98.8% | LOX IMVI melanoma -98.1% | SK-MEL-28 melanoma -56.3%

Oc1ccccc1/C=N/N1CCCCCC1
inactive: HCT-15 colon 93.7% | HT29 colon 97.6% | SNB-75 CNS 80.3% | SNB-19 CNS 97.1% | U251 CNS 120% | SK-MEL-5 melanoma 94.2% | UACC-62 melanoma 85.9% | LOX IMVI melanoma 96% | SK-MEL-28 melanoma 109%

c1ccc(N2c3nc4ccccc4cc3Sc3cc4ccccc4nc32)nc1
inactive: HCT-15 colon 95.6% | HT29 colon 104% | SNB-75 CNS 109% | SNB-19 CNS 97.8% | U251 CNS 85.7% | PC-3 prostate 72.5% | UACC-62 melanoma 78.4% | LOX IMVI melanoma 84.1% | SK-MEL-28 melanoma 115%

CC[C@H]1CN2CCc3cc(OC)c(OC)cc3C2C[C@@H]1CC1NCCc2cc(OC)c(OC)cc21 (stereo not given in full)
active: HCT-15 colon -18% | HT29 colon -14.5% | SNB-75 CNS -52.2% | SNB-19 CNS -6.47% | U251 CNS -10.2% | SK-MEL-5 melanoma -88.7% | UACC-62 melanoma -82% | LOX IMVI melanoma -27.8% | SK-MEL-28 melanoma -14.4%

Nc1ccc(N=Nc2ccccc2)cc1[N+](=O)[O-]
inactive: HCT-15 colon 68.8% | HT29 colon 92% | SNB-75 CNS 73.3% | SNB-19 CNS 95.3% | U251 CNS 86.7% | PC-3 prostate 83.9% | UACC-62 melanoma 73% | LOX IMVI melanoma 77.9% | SK-MEL-28 melanoma 119%

C/C(=C\CCc1ccoc1)CC/C=C(\C)CCCC1COC(=O)C1 (stereo not given)
inactive: HCT-15 colon 99.2% | HT29 colon 113% | SNB-75 CNS 96.7% | SNB-19 CNS 99.6% | U251 CNS 95.6% | PC-3 prostate 91.2% | SK-MEL-5 melanoma 98.6% | UACC-62 melanoma 80% | SK-MEL-28 melanoma 96.9%

CCN(CC)CCNCC(=O)Oc1ccc(/C=C/C(=O)CC(=O)/C=C/c2ccc(OC(=O)CNCCN(CC)CC)c(OC)c2)cc1OC
active: HT29 colon -80.7% | SNB-75 CNS -8.49% | LOX IMVI melanoma -66.5%
inactive: HCT-15 colon 14.4% | SNB-19 CNS 22% | U251 CNS 13.4% | PC-3 prostate 14.4% | UACC-62 melanoma 15.4% | SK-MEL-28 melanoma 14.5%

CC(=O)OC1Oc2cc(C)c(C)cc2-c2oc(=O)c(-c3ccccc3)cc21 (stereo not given)
inactive: SNB-19 CNS 26.9% | U251 CNS 13.2% | SK-MEL-5 melanoma 16.7% | UACC-62 melanoma 14.2% | LOX IMVI melanoma 41.9% | SK-MEL-28 melanoma 49%
active: HCT-15 colon 6.95% | HT29 colon -23.7% | SNB-75 CNS -1.15%

COc1ccc2c(c1)C(=Nc1cc(OC)c(OC)c(OC)c1)C(=O)N2
inactive: HCT-15 colon 100% | HT29 colon 115% | SNB-75 CNS 104% | SNB-19 CNS 113% | U251 CNS 93% | SK-MEL-5 melanoma 114% | UACC-62 melanoma 88.8% | LOX IMVI melanoma 81.6% | SK-MEL-28 melanoma 90.2%

O=C(Nc1ccc(Cl)cc1)Nc1ccccc1CNc1nc(Nc2ccc(OCCN3CCCC3)cc2)ncc1Cl
inactive: SNB-19 CNS 42% | SK-MEL-5 melanoma 50.2% | UACC-62 melanoma 99.3%
active: HCT-15 colon 6.28% | HT29 colon 0.197% | SNB-75 CNS -17% | PC-3 prostate -8.19% | LOX IMVI melanoma -95.1% | SK-MEL-28 melanoma -77.7%

NC(=N\N=C/Cc1ccccc1)/C(N)=N\N=C\Cc1ccccc1
inactive: HCT-15 colon 94.9% | HT29 colon 120% | SNB-75 CNS 98.5% | SNB-19 CNS 96.6% | U251 CNS 106% | SK-MEL-5 melanoma 107% | UACC-62 melanoma 96.1% | LOX IMVI melanoma 96.8% | SK-MEL-28 melanoma 120%

CCN(CC)c1ccc(C(=C2C=CC(=[N+](CC)Cc3cccc(S(=O)(=O)O)c3)C=C2)c2ccc(N(CC)Cc3cccc(S(=O)(=O)O)c3)cc2)cc1
inactive: HCT-15 colon 85.1% | HT29 colon 12.8% | SNB-75 CNS 33.2% | SNB-19 CNS 56.9% | U251 CNS 20.8% | SK-MEL-5 melanoma 54% | UACC-62 melanoma 63.8% | LOX IMVI melanoma 35.4% | SK-MEL-28 melanoma 30.3%

CCN(CC)c1ccc(/C=C/C(=O)c2cccc(NS(C)(=O)=O)c2)cc1
active: HT29 colon 5.36%
inactive: HCT-15 colon 27.8% | SNB-75 CNS 48.4% | SNB-19 CNS 74.6% | U251 CNS 41.6% | SK-MEL-5 melanoma 39.6% | UACC-62 melanoma 36.1% | LOX IMVI melanoma 15% | SK-MEL-28 melanoma 72.5%

CC1CN(C2CCCCC2)C(=O)NC1=O (stereo not given)
inactive: HCT-15 colon 104% | HT29 colon 105% | SNB-75 CNS 93.4% | SNB-19 CNS 97.4% | U251 CNS 110% | SK-MEL-5 melanoma 105% | UACC-62 melanoma 87.5% | LOX IMVI melanoma 101% | SK-MEL-28 melanoma 116%
